Laboratory results from PubChem BioAssay (EPA / NIEHS).
Results filed as inconclusive are left out. The source made the active and inactive calls. Rule for the calls, unless noted: active = hit-call score of the fitted dose curve at least 0.9, where 1 is the maximum; inactive = score below 0.9.

Legend:
[1] = ACEA_ER_80hr: ACEA Biosciences xCELLigence Real-Time Cell Analysis on Estrogen Receptor Agonism for Proliferation (AID 2282667; active = hit-call score of the fitted dose curve at least 0.9, where 1 is the maximum); conditions: T47D proliferation, impedance (xCELLigence), 80 h
Method in brief: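 Real-time impedance growth kinetics of human T-47D breast cells read 80 h after dosing, gain-of-signal fitted relative to DMSO. Compounds: 1:4 serial series, top final concentration 100 uM, n = 2.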

[2] = ATG_CRE_CIS: Attagene CIS-FACTORIAL HepG2 Assay for human cAMP Responsive Element (CRE) binding protein 3 (AID 2282926); conditions: HepG2 CRE cis-reporter, Attagene multiplexed mRNA; actives raise or lower the signal
Method in brief: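 Multiplexed transcription-unit reporters transfected into HepG2; 24 h dosing; RT-PCR/capillary electrophoresis fluorescence read-out; bidirectional fit vs DMSO.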

[3] = target: CCAAT/enhancer-binding protein beta (Homo sapiens) (UniProt P17676); assay: ATG_C_EBP_CIS: Attagene CIS-FACTORIAL HepG2 Assay for human CCAAT/Enhancer Binding Protein (C/EBP) beta (AID 2282927); conditions: HepG2 Attagene cis-factorial transcription factor reporter; actives raise or lower the signal
Method in brief: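 Endogenous C/EBPb-driven reporter transcripts measured in transfected human HepG2 cells at 24 h via RT-PCR and capillary electrophoresis of labelled fragments. Activity fitted in both directions relative to DMSO baseline.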

[4] = ATG_CMV_CIS: Attagene CIS-FACTORIAL HepG2 Assay for human CMV (Internal Marker) (AID 2282928); conditions: HepG2 CMV promoter reporter, transcription factor profiling; actives raise or lower the signal;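 note: endpoint acts as a background internal control marker rather than a target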
Method in brief: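 After transient transfection of HepG2 with reporter transcription units driven by cis-regulatory promoters, cells receive test chemical for 24 h. Labeled reporter amplicons, digested with HpaI, are sized and quantified by capillary electrophoresis against DMSO.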

[5] = ATG_DR4_LXR_CIS: Attagene CIS-FACTORIAL HepG2 Assay for human Liver X Receptor (LXR), DR4 submotif (AID 2282929); conditions: HepG2 Attagene DR4 cis-reporter, mRNA transcription; actives raise or lower the signal
Method in brief: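 Measures endogenous transcription factor activity via a DR4-driven reporter transcript in human HepG2 cells. Compounds incubated 24 h; mRNA quantified by RT-PCR and capillary electrophoresis, analysed as gain or loss of signal versus DMSO.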

[6] = target: Aryl hydrocarbon receptor (Homo sapiens) (UniProt P35869); assay: ATG_Ahr_CIS: Attagene CIS-FACTORIAL HepG2 Assay for human Aryl Hydrocarbon Receptor (Ahr) (AID 2282930); conditions: HepG2 AhR cis-factorial reporter transcription; actives raise or lower the signal
Method in brief: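 Reporter mRNA levels, quantified by RT-PCR and fluorescent capillary electrophoresis, reflect endogenous AhR transcriptional activity in HepG2 cells carrying transfected cis-promoter reporter constructs. Readout at 24 h post-dose; gain or loss fitted against DMSO baseline.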

[7] = ATG_AP_1_CIS: Attagene CIS-FACTORIAL HepG2 Assay for human Activator Protein 1 (AP-1) (AID 2282931); conditions: HepG2 Attagene cis-factorial AP-1 reporter mRNA; actives raise or lower the signal
Method in brief: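 Bidirectional concentration-response fitting against DMSO controls. Underlying signal: reporter mRNA from cis-promoter constructs in transiently transfected HepG2, measured after 24 h by RT-PCR and capillary electrophoresis.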

[8] = ATG_AP_2_CIS: Attagene CIS-FACTORIAL HepG2 Assay for human Activator Protein 2 (AP-2) (AID 2282932); conditions: HepG2 AP-2 cis-reporter, Attagene transcription factor profiling; actives raise or lower the signal
Method in brief: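 HepG2, transient MRTU transfection, cis-regulated reporters; 24 h compound exposure; RNA isolated, RT-PCR, 6-FAM labelling, HpaI digest, CE fluorescence. DMSO = negative control/baseline, bidirectional fit.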

[9] = ATG_BRE_CIS: Attagene CIS-FACTORIAL HepG2 Assay for human Bone Morphogenetic Protein (BMP) Response Element (BRE) (AID 2282933); conditions: HepG2 BMP response element reporter, Attagene transcription factor profiling; actives raise or lower the signal
Method in brief: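 Endogenous transcription factor activity read in transiently transfected HepG2 cells after 24 h chemical exposure. Bidirectional curve fitting against DMSO; readout is reporter transcript level by RT-PCR with capillary electrophoresis of labelled products.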

[10] = target: Retinoic acid receptor alpha (Homo sapiens) (UniProt P10276); assay: ATG_DR5_RAR_CIS: Attagene CIS-FACTORIAL HepG2 Assay for human Retinoic Acid Receptor Alpha (RARE), DR5 submotif (AID 2282934); conditions: HepG2 Attagene cis-factorial RARE DR5 reporter, mRNA; actives raise or lower the signal
Method in brief: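 Reporter transcripts from a DR5-regulated unit, measured via RT-PCR plus capillary electrophoresis, reflect endogenous RAR activity in transiently transfected human HepG2 liver cells. Exposure lasted 24 h; gain or loss of signal scored against DMSO.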

[11] = target: Transcription factor E2F1 (Homo sapiens) (UniProt Q01094); assay: ATG_E2F_CIS: Attagene CIS-FACTORIAL HepG2 Assay for human E2F Transcription Factor 1 (AID 2282935); conditions: HepG2 Attagene cis-reporter, E2F reporter RNA transcripts; actives raise or lower the signal
Method in brief: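 Cis-element reporter mRNA induction in transiently transfected HepG2, 24 h exposure. Activity fitted in both directions relative to DMSO negative control.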

[12] = ATG_E_Box_CIS: Attagene CIS-FACTORIAL HepG2 Assay for human Enhancer Box (E-box) (AID 2282936); conditions: HepG2 E-box cis-reporter transcription, actives raise or lower the signal
Method in brief: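 Cells: HepG2 (human liver), transient MRTU transfection. Exposure 24 h. RNA → oligo(dT) RT → PCR → 6-FAM label → HpaI → CE. Activity fitted both directions relative to DMSO.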

[13] = ATG_M_61_CIS: Attagene CIS-FACTORIAL HepG2 Assay for M61 Transcription Factor (Internal Marker) (AID 2282937); conditions: HepG2 Attagene CIS-FACTORIAL M61 internal marker reporter; actives raise or lower the signal
Method in brief: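 Fluorescence from labelled cDNA fragments, separated by capillary electrophoresis, quantifies reporter induction. HepG2 cells bearing transiently transfected cis-promoter MRTUs were incubated with test chemical for 24 h; DMSO defined baseline for gain/loss fitting.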

[14] = ATG_EGR_CIS: Attagene CIS-FACTORIAL HepG2 Assay for human Early Growth Response 1 (EGR1) (AID 2282938); conditions: HepG2 Attagene CIS-FACTORIAL EGR reporter mRNA; actives raise or lower the signal
Method in brief: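 Cell-based multiplex transcription assay: HepG2 carrying transfected cis-element reporter units, 24 h chemical treatment. Fluorescence from capillary electrophoresis of RT-PCR products gives mRNA levels; fitting is bidirectional relative to DMSO.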

[15] = ATG_M_19_CIS: Attagene CIS-FACTORIAL HepG2 Assay for M19 Transcription Factor (Internal Marker) (AID 2282939); conditions: HepG2 Attagene CIS-FACTORIAL M19 internal marker reporter; actives raise or lower the signal
Method in brief: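 Internal marker readout, fitted in both directions against DMSO, from HepG2 cells carrying transfected cis-element reporter constructs; RT-PCR and capillary electrophoresis of reporter mRNA after 24 h exposure.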

[16] = ATG_ERE_CIS: Attagene CIS-FACTORIAL HepG2 Assay for Estrogen Response Element (ERE) (AID 2282940); conditions: HepG2 ERE cis-reporter, Attagene RNA transcript; actives raise or lower the signal
Method in brief: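 After 24 h compound treatment, RNA from transfected HepG2 cells was reverse-transcribed, reporter cDNA PCR-amplified, FAM-labelled, HpaI-cut and resolved by capillary electrophoresis. ERE-driven cis reporter transcripts reflect endogenous factors; gain or loss scored against DMSO.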

[17] = ATG_Ets_CIS: Attagene CIS-FACTORIAL HepG2 Assay for human Erythroblast Transformation Specific (ETS) (AID 2282941); conditions: HepG2 ETS cis-reporter transcription, actives raise or lower the signal
Method in brief: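 Human HepG2 hepatoma cells were transiently transfected with promoter-driven reporter constructs and treated for 24 hours. Reporter transcripts were quantified by RT-PCR with fluorescent primer extension; bidirectional curve fitting used DMSO as reference.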

[18] = target: Hepatocyte nuclear factor 3-beta (Homo sapiens) (UniProt Q9Y261); assay: ATG_FoxA2_CIS: Attagene CIS-FACTORIAL HepG2 Assay for human Forkhead box A2 (FOXA2) (AID 2282942); conditions: HepG2 cis-reporter transcription factor activity, 24 h; actives raise or lower the signal
Method in brief: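 In transiently transfected human HepG2 cells, promoter-driven reporter mRNA levels after 24 h chemical exposure are determined via RT-PCR with capillary electrophoresis. DMSO serves as baseline for bidirectional fitting.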

[19] = ATG_FoxO_CIS: Attagene CIS-FACTORIAL HepG2 Assay for human Forkhead box O (FoxO) (AID 2282943); conditions: HepG2 Attagene cis-reporter, FoxO element, mRNA; actives raise or lower the signal
Method in brief: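 Endogenous transcription factor activity read from multiplexed cis-promoter reporter transcripts in transiently transfected HepG2, 24 h after dosing. Reporter RNA measured via RT-PCR plus capillary electrophoresis of FAM-labeled products; gain or loss relative to DMSO.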

[20] = ATG_GATA_CIS: Attagene CIS-FACTORIAL HepG2 Assay for human GATA Binding Protein (AID 2282944); conditions: HepG2 GATA cis-element reporter, Attagene multiplex mRNA; actives raise or lower the signal
Method in brief: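 Reporter transcripts from a GATA cis-regulated unit, among multiplexed reporters in transfected HepG2 cells, were measured by RT-PCR with capillary electrophoresis after 24 h dosing. Induction or loss scored relative to DMSO.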

Measured: AC50

Sequence of CCAAT/enhancer-binding protein beta (Homo sapiens) (P17676 whole entry, looked up, the tested form may be a part): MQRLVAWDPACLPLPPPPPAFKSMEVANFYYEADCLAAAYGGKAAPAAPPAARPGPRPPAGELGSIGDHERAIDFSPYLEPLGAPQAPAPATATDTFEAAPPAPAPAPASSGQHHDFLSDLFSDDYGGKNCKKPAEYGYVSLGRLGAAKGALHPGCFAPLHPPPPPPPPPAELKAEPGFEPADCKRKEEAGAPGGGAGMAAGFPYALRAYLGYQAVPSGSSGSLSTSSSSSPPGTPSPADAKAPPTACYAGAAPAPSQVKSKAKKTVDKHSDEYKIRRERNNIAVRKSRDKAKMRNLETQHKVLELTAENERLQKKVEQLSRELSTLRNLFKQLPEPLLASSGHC
Sequence of Hepatocyte nuclear factor 3-beta (Homo sapiens) (Q9Y261 whole entry, looked up): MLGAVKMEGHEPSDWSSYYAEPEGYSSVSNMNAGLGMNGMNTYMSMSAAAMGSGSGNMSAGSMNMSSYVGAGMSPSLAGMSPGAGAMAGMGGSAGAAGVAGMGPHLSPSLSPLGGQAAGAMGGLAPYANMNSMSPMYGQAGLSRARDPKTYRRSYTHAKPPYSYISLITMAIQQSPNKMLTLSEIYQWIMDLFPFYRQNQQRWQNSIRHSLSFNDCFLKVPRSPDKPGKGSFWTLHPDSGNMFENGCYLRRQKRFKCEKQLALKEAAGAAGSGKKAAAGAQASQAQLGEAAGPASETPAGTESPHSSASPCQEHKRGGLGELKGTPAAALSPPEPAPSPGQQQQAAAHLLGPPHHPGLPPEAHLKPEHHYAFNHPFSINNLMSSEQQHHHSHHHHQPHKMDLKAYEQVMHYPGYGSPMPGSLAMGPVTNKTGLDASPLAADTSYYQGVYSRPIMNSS
Sequence of Transcription factor E2F1 (Homo sapiens) (Q01094 whole entry, looked up): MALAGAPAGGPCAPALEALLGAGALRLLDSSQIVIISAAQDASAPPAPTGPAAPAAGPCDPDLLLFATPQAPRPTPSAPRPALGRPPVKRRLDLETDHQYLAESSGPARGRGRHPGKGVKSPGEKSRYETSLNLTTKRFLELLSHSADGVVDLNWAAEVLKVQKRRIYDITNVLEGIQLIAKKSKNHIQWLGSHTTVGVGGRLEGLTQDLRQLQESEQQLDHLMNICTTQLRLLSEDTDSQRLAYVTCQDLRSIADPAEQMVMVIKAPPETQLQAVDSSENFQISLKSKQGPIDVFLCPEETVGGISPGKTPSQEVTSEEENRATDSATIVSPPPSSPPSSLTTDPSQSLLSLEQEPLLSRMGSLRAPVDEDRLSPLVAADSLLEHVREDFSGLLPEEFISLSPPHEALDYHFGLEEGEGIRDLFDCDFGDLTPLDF
Sequence of Aryl hydrocarbon receptor (Homo sapiens) (P35869 whole entry, looked up): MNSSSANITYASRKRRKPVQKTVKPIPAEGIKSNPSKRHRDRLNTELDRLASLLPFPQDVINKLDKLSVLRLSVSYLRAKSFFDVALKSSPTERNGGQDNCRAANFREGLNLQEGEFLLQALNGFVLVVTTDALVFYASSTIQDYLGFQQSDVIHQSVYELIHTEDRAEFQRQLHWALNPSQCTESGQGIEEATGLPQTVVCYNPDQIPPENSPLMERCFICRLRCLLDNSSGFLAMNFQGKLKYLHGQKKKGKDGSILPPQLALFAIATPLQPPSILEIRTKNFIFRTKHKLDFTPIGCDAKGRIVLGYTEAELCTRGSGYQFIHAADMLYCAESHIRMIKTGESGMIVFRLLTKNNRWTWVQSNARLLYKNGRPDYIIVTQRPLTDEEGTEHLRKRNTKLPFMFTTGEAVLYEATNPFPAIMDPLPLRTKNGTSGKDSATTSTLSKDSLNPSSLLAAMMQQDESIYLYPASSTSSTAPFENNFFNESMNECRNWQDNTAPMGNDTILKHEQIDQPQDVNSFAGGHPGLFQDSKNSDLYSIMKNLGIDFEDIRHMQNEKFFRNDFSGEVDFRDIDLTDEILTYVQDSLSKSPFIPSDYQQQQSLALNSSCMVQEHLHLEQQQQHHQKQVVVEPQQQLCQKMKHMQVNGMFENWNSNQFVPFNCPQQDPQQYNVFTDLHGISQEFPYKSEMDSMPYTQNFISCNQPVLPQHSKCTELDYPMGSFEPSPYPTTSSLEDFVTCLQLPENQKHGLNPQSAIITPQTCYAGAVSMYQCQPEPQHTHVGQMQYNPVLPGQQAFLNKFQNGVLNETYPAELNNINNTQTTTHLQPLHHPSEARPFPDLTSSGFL
Sequence of Retinoic acid receptor alpha (Homo sapiens) (P10276 whole entry, looked up): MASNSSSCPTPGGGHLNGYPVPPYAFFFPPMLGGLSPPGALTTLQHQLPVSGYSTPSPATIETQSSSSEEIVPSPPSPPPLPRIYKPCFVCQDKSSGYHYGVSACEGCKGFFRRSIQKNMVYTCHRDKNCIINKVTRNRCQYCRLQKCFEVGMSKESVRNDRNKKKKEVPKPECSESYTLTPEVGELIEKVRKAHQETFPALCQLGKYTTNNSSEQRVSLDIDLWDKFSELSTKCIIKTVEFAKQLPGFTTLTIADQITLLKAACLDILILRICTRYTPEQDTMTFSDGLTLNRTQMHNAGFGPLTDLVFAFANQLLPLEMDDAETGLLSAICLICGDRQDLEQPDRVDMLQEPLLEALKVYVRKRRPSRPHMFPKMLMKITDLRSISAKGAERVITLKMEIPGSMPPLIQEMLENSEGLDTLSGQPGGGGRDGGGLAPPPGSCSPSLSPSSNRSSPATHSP

CCOC(=O)C1CC(=O)C(=C(O)C2CC2)C(=O)C1 (configuration not stated)
inactive: all assays above

CCN=c1cc2oc3cc(NCC)c(C)cc3c(-c3ccccc3C(=O)OCC)c-2cc1C
active: [1] 0.0353 µM | [2] 11.1 µM | [5] 4.45 µM | [7] 2.75 µM | [8] 11.1 µM | [14] 11.1 µM
not listed: [12]
inactive: all other assays above

Cc1cnccn1
active: [6] 0.0965 µM
inactive: all other assays above

NC(=O)C(F)(F)C(F)(F)C(F)(F)C(F)(F)C(N)=O
inactive: all assays above

CCC/C=C/CO
inactive: all assays above

Nc1c(Br)cc([N+](=O)[O-])cc1Br
not listed: [12] | [18]
inactive: all other assays above

CC(C)=CCCC(C)O (configuration not stated)
inactive: all assays above
